Test results taken from paper PMC12136788.
Changes are numbered by the printed parent chain. The full ranking holds about 24,000 sequences; the median of “enrichment r” is about 0.99, and the highest 2% start at about 3.7. The sample holds the highest values, similar sequences and a random draw of the others, so the mix is not that of the screen.

T1: UNK ZnF1-3 (human, UniProt Q9C0B0 31-174)
T1 sequence: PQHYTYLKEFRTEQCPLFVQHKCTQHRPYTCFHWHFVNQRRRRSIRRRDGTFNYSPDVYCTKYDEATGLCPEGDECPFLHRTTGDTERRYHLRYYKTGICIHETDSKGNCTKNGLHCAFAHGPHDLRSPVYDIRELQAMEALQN

B1: chr4:144460044:144460045:+_ENSG00000153147_ENST00000283131|hu_mus|hu_hu_hu_mus_False|28_78 (ssRNA)
RNA: GGGAGUUCUACAGUCCGACGAUCACGGUCCAUAGCCUGAAGAUCAACUUGCGGAUUCCAAUCAGAAUCAUAUAAAAUGACUACAUCAGCAGUUGCAAGAUUGAUGCCAAGACCACCAGCACGUGUGCUUAGCAUAAAUACAAACAACAGAGGAUUGAGCAUCA
B2: chr6:41756983:41756984:+_ENSG00000214736_ENST00000398881|hu_mus|FALSE|FALSE (ssRNA)
RNA: GGGAGUUCUACAGUCCGACGAUCAUCAAUGUCACUCAAGUUCCUGGCCAGCCAGACUCCCGCAGCAAAGAGUCCCAAAUUGAGGAUCAAGUUCCUCCGGAAGUCGUUUCGAUCGGUGGCGAAGCGGAAGACACCGCGGAGCCACAACAGAGGAUUGAGCAUCA
B3: 40918001_40923414_123_3pUTR_ENSMUSG00000028423_ENSMUST00000098143|mouse|control|control (ssRNA)
RNA: GGGAGUUCUACAGUCCGACGAUCAGCAGCAUCUGUAUUGAAUUUAAAAGUGCCUGAGACCGGAGGCGCCUCCGCCAUCCCGUGCCGCAGCACCUCAAGCGAGCCCCGCCACCGAGCGAAGGCUGUCACCUGGUCACGUGUCCCCAACAGAGGAUUGAGCAUCA
B4: chr7:140404665:140404666:+_ENSG00000090266_ENST00000247866|hu_hu|hu_hu_hu_mus_False|1_28 (ssRNA)
RNA: GGGAGUUCUACAGUCCGACGAUCUGCUCCUACUCGUCCAGAGAGUUUACAGUGUCAGUCCUCGUCAUCAGGAGGGAUUCCCAGUUCUUCAUCUGUCCACUGUGAAGGAUCAGGAUAUGAAAAGUGACCCAGCACAGCUUCUGACAACAGAGGAUUGAGCAUCA
B5: chr2:43450610:43450611:-_ENSG00000152518_ENST00000282388|hu_mus|FALSE|FALSE (ssRNA)
RNA: GGGAGUUCUACAGUCCGACGAUCGUUAAAUAGUUUUUCAUAUUGAGUUGUGGUGCAGUGGUGCGGAUCAACUCAGAACAACUAAAAAUGAAGCACUUAUUUCCCAACAACUAUGAACUGAGCUCUGCCCAUAGCUUCCAGAGACAACAGAGGAUUGAGCAUCA
B6: chr18:67805652:67805653:+_ENSMUSG00000024537_ENSMUST00000025418|mus_hu|FALSE|FALSE (ssRNA)
RNA: GGGAGUUCUACAGUCCGACGAUCAUACUUAAUAAAAAUGGAUCUUAACUGUAGAGCCACCAGCUUUCUUGAAGGCAAUGAAUACACUUCAGCAUUUAUGCUAAGUUCUGUUGAAUUUCCUUCUGUGGUCGCAUAUGGAUUGUUCAACAGAGGAUUGAGCAUCA
B7: chr13:9170561:9170562:+_ENSMUSG00000033499_ENSMUST00000091829|mus_hu|FALSE|FALSE (ssRNA)
RNA: GGGAGUUCUACAGUCCGACGAUCCACUGGCCCUCAUUCAUCUGCGGGGACGUUCUAGAGAUAUGCACUUACAGACCAGUUACUUAAAAAAAAAAAAAAAAAGCAGAGUUCCCUUAAUUUAGAAAAACUCACUAUAUAUAGCUUCAACAGAGGAUUGAGCAUCA
B8: chr1:32384726:32384727:-_ENSG00000184007_ENST00000602725|perfect_dup|FALSE|FALSE (ssRNA)
RNA: GGGAGUUCUACAGUCCGACGAUCAGGAGGAAAUCAAUAAAUCUUGAAAUGUUCCGCAGCAGAAAACAUUAAAAAGACCACUAAAAUGCCUAUUAUUGAUCACUAUUUUCUCUAUUCAACUUGCUUGUUCCUUAGGAAGCUUCUCAACAGAGGAUUGAGCAUCA
B9: 30503004_30509812_319_CDS_ENSG00000126858_ENST00000394692|human|control|control (ssRNA)
RNA: GGGAGUUCUACAGUCCGACGAUCCAGAUCAGAUUUGUUCCCAACCAAUAUUAAAGGCAGCCUGCUGUCUUUGUCUGUUCUUUCAUUUAUGAGAGGAAUCCAUCGACUUGUUACCUUAUCAAUAGAAUGCUUGUUGUUAACGGCCAACAGAGGAUUGAGCAUCA
B10: chr7:108137184:108137185:-_ENSG00000135241_ENST00000257694|hu_mus|motif|central (ssRNA)
RNA: GGGAGUUCUACAGUCCGACGAUCUCGAUAGAGUUCCUCACAUUCAUCCAGCGGCAUGUGAAACAAUCCCAGCAUAAAUGCGGAUAUGGCCCCUGUGCUUACUCCACAGAUGUAAUCAAAAAGCUGAUGAAUCGGCUUCUGAGUCAACAGAGGAUUGAGCAUCA
B11: chr13:9170561:9170562:+_ENSMUSG00000033499_ENSMUST00000091829|mus_mus|motif|central (ssRNA)
RNA: GGGAGUUCUACAGUCCGACGAUCCCAUCAGCCCCCAUCCAUCUGCUGGACACCCUACCAAUGCGCACUUGUAGACCAACGGUUAAAAAAAAAAAAAAAGGAAGUAGCAGAGUUCCCUUAAUUUAGAAAAACUCAUUAUAGCUUCAACAGAGGAUUGAGCAUCA
B12: chr13:9170561:9170562:+_ENSMUSG00000033499_ENSMUST00000091829|mus_mus|FALSE|FALSE (ssRNA)
RNA: B11 RNA with G80U, G81A
B13: 48821072_48822033_622_CDS_ENSG00000108848_ENST00000240304|human|control|control (ssRNA)
RNA: GGGAGUUCUACAGUCCGACGAUCUGCAGCAAAGCUUUCAAUUGUCGACGUUGUGGACCUUAGCAGUUCUCUCUCUUCUUUUAAUUGCUCAACUAAUUUCAUCAUCCCCUGGGCUUCUUCUACUUUUCCUUCAGACCCUAAUUCCAACAGAGGAUUGAGCAUCA

Target: T1, UNK ZnF1-3
Experiment: nsRBNS (natural sequence RNA bind-n-seq); RBNS binding buffer (assumed for nsRBNS): 25 mM Tris pH 7.5, 150 mM KCl, 3 mM MgCl2, 0.01% Triton X-100, 500 ug/ml BSA, 20 U/ml SUPERase-In, 4 C; UNK is unkempt and MSI1 is Musashi-1; names of the RNAs are library labels; protein concentration not given here; high values mean tight binding

Row | Binder | binding signal
1 | B1 | 1.2 enrichment R
2 | B2 | 1.55 enrichment R
3 | B3 | 1.06 enrichment R
4 | B4 | 1.15 enrichment R
5 | B5 | 1.32 enrichment R
6 | B6 | 1.04 enrichment R
7 | B7 | 6.5 enrichment R
8 | B8 | 0.842 enrichment R
9 | B9 | 0.92 enrichment R
10 | B10 | 1.13 enrichment R
11 | B11 | 4.58 enrichment R
12 | B12 | 5.05 enrichment R
13 | B13 | 0.686 enrichment R
